Inconclusive results are not listed. Unmarked numbers belong to inactive results. The source made the active and inactive calls. Calls come from the whole dose curve; as a rule, active = well fitted cell-killing curve with a large enough effect in the repeat runs; inconclusive = weak or mixed curves, or effect the other way; inactive = no such curve, though single readings can be large or run the other way.

For 26 compounds, outcome and activity, negative = cytotoxicity results are on record in PubChem BioAssay (Tox21).
% is set by controls: 0 for no effect and ±100 for the full control effect.

The experiment is described as follows: qHTS assay to identify small molecule antagonists of the retinoid-related orphan receptor gamma (ROR-gamma) signaling pathway - cell viability counter screen (AID 1159520). Note: nearly all actives have a fitted effect of over 50% in size. As to conditions: Tet-on RORgamma CHO cells viability, ATP luminescence, 16 h; series mostly up to 92.4 µM. A digest of the protocol: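 Cytotoxicity was read from cellular ATP (CellTiter-Glo luminescence) after 16 hr at 37 C with 1 uM doxycycline induction. The inducer was added 2 hr after compound transfer to Tet-on ROR gamma CHO cells.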
For orientation: qHTS replaces the single test concentration by a dilution series.
`CS(=O)(=O)O`: the outcome was inactive.

`CCOC(C)(C)C`: the outcome was inactive.

Consider `O=Cc1cccc([N+](=O)[O-])c1`, for which the result was inactive.

In the case of `N=C(N)c1ccc(OCCCOc2ccc(C(=N)N)cc2)cc1`, the call was inactive.

For `NC(=O)COCCN1CCN(C(c2ccccc2)c2ccc(Cl)cc2)CC1` (stereo unspecified), the compound was called inactive.

In the case of `C/C=C(\C)C#N`, the compound was called inactive.

As to `CCCCCCOC(=O)CCCCC(=O)OCCCCCC`, the compound was called inactive.

In the case of `C[C@@H]1CCN(C(=O)[C@H](CCCN=C(N)N)NS(=O)(=O)c2cccc3c2NC[C@H](C)C3)[C@@H](C(=O)O)C1`, the compound was called inactive.

Regarding `CCc1nccnc1CC`, the activity, negative = cytotoxicity was -7.52% [at 19 µM].

In the case of `COC(C)(C)CCCC(C)CC=O` (stereo unspecified), the compound was called inactive.

For `CCCc1cc(C(N)=S)ccn1`, the compound was classed as inactive.

In the case of `O=C(O)CCCl`, the compound was called inactive.

For `O=C(O)c1ccccc1OP(=O)(O)O`, the call was inactive.

For the compound `Cn1cc(S(C)=O)c(=O)c2ccc(F)cc21` (stereo unspecified), the result was inactive.

`O=c1[nH]c(=O)n([C@H]2C[C@H](O)[C@@H](CO)O2)cc1I`: the call was inactive.

As to `CC(=O)Nc1ccc(S(N)(=O)=O)cc1`, the compound was classed as inactive.

As for `C=C(C)C(=O)OCCCCCCCC(C)C`, the outcome was inactive.

As to `CC(C)(CC(=O)O)C(=O)O`, the compound was classed as inactive.

With `CO[C@]12C[C@@H](COC(=O)c3cncc(Br)c3)CN(C)[C@@H]1Cc1cn(C)c3cccc2c13`, the result was inactive.

In the case of `CC(=O)CC(C)C`, the result was inactive.

On to `O=[N+]([O-])c1ccc(F)cc1F`, for which the result was inactive.

Regarding `Nc1c[n+](N2CCOCC2)no1`, the outcome was inactive.

For `CC/C=C\CCOC(C)=O`, the compound was classed as inactive.

As for `COC(=O)NN`, the compound was classed as inactive.

For `C1CN(CCOCCN2CCOCC2)CCO1`, the outcome was inactive.

Regarding `C[C@H]1C[C@@H](O)CC(C)(C)C1`, the compound was classed as inactive.
